Assay results reported in PubChem BioAssay.
The source made the active and inactive calls. Unless noted, no rule for the calls is given here.

How the values were obtained:
[1] = compound effects on lung adenocarcinoma cell viability – A549, calcein-AM fluorescence, 48 h, basal, profiling panel (AID 1162); details: higher = more signal; also: test concentration not given here
[2] = compound effects on differentiated 3T3-L1 adipocyte viability – cell-based, 3T3-L1 adipocytes, calcein-AM fluorescence, 48 h, basal, profiling panel (AID 1163); details: 3T3-L1 adipocytes viability, higher = more signal; also: test concentration not given here
[3] = compound effects on hepatocellular carcinoma cell viability – HepG2, calcein-AM fluorescence, 48 h, basal, profiling panel (AID 1164); details: higher = more signal; also: test concentration not given here
[4] = compound effects on multiple myeloma cell viability – MM1S, calcein-AM fluorescence, 48 h, basal, profiling panel (AID 1165); details: higher = more signal;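 also: viability of MM1S multiple myeloma cells under basal unstimulated conditions; test concentration not given here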
[5] = calcein-AM signal in unstimulated myeloma cells – cell-based, calcein-AM fluorescence, 48 h, PK04 Diversity Set, profiling panel (AID 1166); details: RPMI8226 myeloma viability, higher = more signal;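 also: cells grown under basal conditions without added stimulus; test concentration not given here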
[6] = JC-1 mitochondrial signal, unstimulated HepG2 cells – cell-based, JC-1 fluorescence, 24 h, 100 nL compound, profiling panel (AID 1167); details: HepG2 mitochondrial potential, higher = more signal; also: test concentration not given here
[7] = JC-1 mitochondrial signal, unstimulated adipocytes – cell-based, JC-1 fluorescence, 3T3-L1 adipocytes, 24 h, 100 nL compound, profiling panel (AID 1168); details: JC-1 mitochondrial fluorescence, higher = more signal, called active from +8 up or from −8 down; also: test concentration not given here
[8] = JC-1 mitochondrial signal, unstimulated myeloma cells – cell-based, JC-1 fluorescence, RPMI8226, 24 h, 100 nL compound, profiling panel (AID 1169); details: JC-1 mitochondrial potential fluorescence, higher = more signal; also: test concentration not given here
[9] = JC-1 mitochondrial signal, unstimulated MM1S myeloma – cell-based, JC-1 fluorescence, 24 h, 100 nL compound, profiling panel (AID 1170); details: MM1S mitochondrial potential, higher = more signal; also: test concentration not given here
[10] = resazurin metabolic signal in A549 cells – cell-based, resazurin fluorescence, 24 h, PK04 Diversity Set, profiling panel (AID 1171); details: A549 viability, higher = more signal, called active from +8 up or from −8 down; also: test concentration not given here
[11] = resazurin metabolic signal in HepG2 cells – cell-based, resazurin fluorescence, 24 h, PK04 Diversity Set, profiling panel (AID 1172); details: HepG2 viability, higher = more signal; also: test concentration not given here
[12] = budding yeast growth changes without added modifier – OD600, strain BY4716, 24 h, basal condition, primary screen (AID 1173); details: S. cerevisiae BY4716 growth, OD600, 24 h; higher = more signal, called active from +8 up or from −8 down
[13] = viability profiling in MM1S myeloma cells – cell-based, resazurin fluorescence, basal, 24 h, PK04 Diversity Set, profiling panel (AID 1174); details: higher = more signal, called active from +8 up or from −8 down; also: test concentration not given here
[14] = target: Dihydroorotate dehydrogenase (quinone), mitochondrial (Plasmodium falciparum (isolate 3D7)) (UniProt Q08210); test: inhibition of P. falciparum DHODH – biochemical, C-terminal His tag, absorbance 600 nm, primary screen (AID 1175); details: PfDHODH enzyme, DCIP absorbance 600 nm; higher = more signal, called active from +8 up or from −8 down;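 also: recombinant parasite enzyme with a five histidine tag at its C terminus; test concentration not given here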
[15] = inhibition of PAO1 biofilm formation – strain PAO1, LB-PBS medium, absorbance 600 nm, primary screen (AID 1176); also: test concentration not given here; details: P. aeruginosa PAO1 growth/biofilm, A600, 12 h; higher = more signal
[16] = growth modulation of vineyard yeast isolate – strain RM11-1a, OD600, basal, 24 h, primary screen (AID 1177);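 also: cultures grown under basal conditions with no added stressor; test concentration not given here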; details: S. cerevisiae RM11-1a growth, OD600, 24 h; higher = more signal, called active from +8 up or from −8 down
[17] = growth of efflux-deficient E. coli DRC39 – strain DRC39, OD650, 24 h, E. coli filamentation inducers, primary screen (AID 1178);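 also: growth measured as culture turbidity by optical density at 650 nm; test concentration not given here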; details: E. coli DRC39 acrAB, higher = more signal, called active from +8 up or from −8 down
[18] = growth of efflux-deficient E. coli DRC39 – strain DRC39, OD650, 48 h, E. coli filamentation inducers, primary screen (AID 1179);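 also: screen aims at cell division blockers that make cells filament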; details: E. coli DRC39 delta-acrAB growth, higher = more signal, called active from +8 up or from −8 down
[19] = viability profiling in RPMI8226 myeloma cells – cell-based, resazurin fluorescence, basal, 24 h, PK04 Diversity Set, profiling panel (AID 1180); details: higher = more signal;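 also: RPMI8826 multiple myeloma cell line at 5000 cells per well; test concentration not given here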
[20] = target: E3 ubiquitin-protein ligase XIAP (Homo sapiens) (UniProt P98170); test: small molecules binding XIAP protein – biophysical, small-molecule microarray, fluorescence 635 nm, primary screen (AID 1181); details: higher = more signal;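 also: score merges 667 nm emission and signal to noise over triplicate slides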
Sequence of E3 ubiquitin-protein ligase XIAP (Homo sapiens) (P98170 whole entry, looked up): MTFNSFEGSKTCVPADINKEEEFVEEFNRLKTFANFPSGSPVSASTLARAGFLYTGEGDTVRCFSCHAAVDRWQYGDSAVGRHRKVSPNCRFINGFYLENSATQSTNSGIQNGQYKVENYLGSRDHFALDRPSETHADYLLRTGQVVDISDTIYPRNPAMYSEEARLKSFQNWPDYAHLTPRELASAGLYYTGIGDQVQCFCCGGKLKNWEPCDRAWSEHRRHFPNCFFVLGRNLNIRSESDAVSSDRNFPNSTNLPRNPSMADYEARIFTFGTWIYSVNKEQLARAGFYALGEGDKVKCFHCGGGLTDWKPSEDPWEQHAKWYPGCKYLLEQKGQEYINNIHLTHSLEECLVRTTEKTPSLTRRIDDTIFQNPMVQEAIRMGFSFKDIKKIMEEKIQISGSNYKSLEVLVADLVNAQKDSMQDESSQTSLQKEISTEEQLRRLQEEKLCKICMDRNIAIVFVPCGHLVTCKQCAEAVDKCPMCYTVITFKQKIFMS

Sequence of Dihydroorotate dehydrogenase (quinone), mitochondrial (Plasmodium falciparum (isolate 3D7)) (Q08210 whole entry, looked up): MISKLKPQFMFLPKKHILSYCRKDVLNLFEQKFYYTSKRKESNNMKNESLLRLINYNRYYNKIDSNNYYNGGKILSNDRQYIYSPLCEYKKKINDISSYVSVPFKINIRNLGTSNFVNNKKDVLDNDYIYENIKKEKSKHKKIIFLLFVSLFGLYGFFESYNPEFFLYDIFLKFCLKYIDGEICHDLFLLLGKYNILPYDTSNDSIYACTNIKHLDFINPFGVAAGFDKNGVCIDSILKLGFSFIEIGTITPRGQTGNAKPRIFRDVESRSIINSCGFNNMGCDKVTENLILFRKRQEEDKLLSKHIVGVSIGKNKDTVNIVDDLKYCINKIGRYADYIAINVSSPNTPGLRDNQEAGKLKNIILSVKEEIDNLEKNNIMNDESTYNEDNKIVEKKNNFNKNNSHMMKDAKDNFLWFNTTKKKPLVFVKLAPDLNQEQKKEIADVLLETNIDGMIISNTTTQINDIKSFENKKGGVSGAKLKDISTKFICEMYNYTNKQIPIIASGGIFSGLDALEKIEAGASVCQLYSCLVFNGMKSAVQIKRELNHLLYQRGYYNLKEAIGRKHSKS

SMILES | z-score [1] | z-score [2] | z-score [3] | z-score [4] | z-score [5] | z-score [6] | z-score [7] | z-score [8] | z-score [9] | z-score [10] | z-score [11] | z-score [12] | z-score [13] | composite z-score [14] | z-score [15] | z-score [16] | z-score [17] | z-score [18] | z-score [19] | composite z-score [20]
COC(=O)[C@@]1(Cc2ccccc2)[C@H]2c3cc(C(=O)N4CCCC4)n(CCN4CNCC4=O)c3C[C@H]2CN1C(=O)c1ccccc1 | -0.626 | 0.337 | -0.509 | 0.312 | 0.261 | -0.314 | 0.251 (inactive) | -0.185 | -0.777 | 0.0269 (inactive) | 0.276 | 0.864 (inactive) | 0.327 (inactive) | -0.482 (inactive) | -0.167 (inactive) | -0.189 (inactive) | 0.499 (inactive) | -0.321 (inactive) | 0.742 | 0.414
O=C1O[C@@H](c2ccccc2)[C@@H](c2ccccc2)N2[C@@H](c3ccc(OCCO)cc3)[C@]3(C(=O)Nc4ccc(C#CCCO)cc43)[C@@H](C(=O)N3CCN(c4ncccn4)CC3)[C@H]12 | 0.848 | 0.38 | -0.17 | 0.0057 | 0.442 | 0.0349 | 1.88 (inactive) | -0.623 | 0.173 | 0.293 (inactive) | 1.26 | 1.35 (inactive) | 0.833 (inactive) | -1.58 (inactive) | 1.55 (inactive) | 2.04 (inactive) | 1.05 (inactive) | 0.17 (inactive) | 2.17 | 0.19
O=C1O[C@H](c2ccccc2)[C@H](c2ccccc2)N2[C@H]1[C@@H](C(=O)Nc1nc3ccccc3s1)[C@]1(C(=O)Nc3ccc(C#CC4=CCCCC4)cc31)[C@H]2c1ccccc1OCCO | -0.639 | 0.313 | -0.557 | -1.63 | -1.07 | -2.86 | -1.06 (inactive) | -0.798 | -1.46 | -0.893 (inactive) | 0.111 | 1.86 (inactive) | -0.912 (inactive) | 0.835 (inactive) | 2.73 (inactive) | 2.71 (inactive) | -1.27 (inactive) | -1.24 (inactive) | -0.711 | 0.0705
NC(=O)[C@H]1[C@@H]2C(=O)O[C@@H](c3ccccc3)[C@@H](c3ccccc3)N2[C@@H](c2ccc(O)cc2)[C@]12C(=O)Nc1ccc(C#CCCO)cc12 | -0.191 | -0.0912 | 0.0926 | -0.664 | 0.0381 | -1.59 | -0.699 (inactive) | -0.583 | 0.196 | -0.0774 (inactive) | -0.744 | -0.383 (inactive) | -0.354 (inactive) | -0.25 (inactive) | -0.0604 (inactive) | -1.03 (inactive) | -0.847 (inactive) | -1.18 (inactive) | -0.616 | 0.135
COCCOC(=O)N1C(=O)[C@@]2(c3cc(C#CC4=CCCCC4)ccc31)[C@H](C(=O)NC[C@H](O)c1ccccc1)[C@H]1C(=O)O[C@H](c3ccccc3)[C@H](c3ccccc3)N1[C@@H]2c1ccc(OCCO)cc1 | -0.602 | -0.39 | -0.199 | -1.89 | -1.63 | -1.92 | 0.449 (inactive) | -0.704 | -1.65 | -0.355 (inactive) | 0.604 | 1.61 (inactive) | -1.68 (inactive) | -0.773 (inactive) | 2.83 (inactive) | 2.7 (inactive) | -0.276 (inactive) | 0.0077 (inactive) | -1.44 | -0.26
COc1ccc(-c2cc3c(c(-c4ccccc4)n2)[Si](C(C)C)(C(C)C)O[C@H]3c2ccccc2)cn1 | 0.705 | -0.263 | 0.674 | -1.48 | -1.85 | -1.57 | -0.739 (inactive) | -0.707 | -0.225 | 1.51 (inactive) | 0.158 | 0.509 (inactive) | 0.117 (inactive) | -0.349 (inactive) | 0.35 (inactive) | -0.824 (inactive) | 0.0539 (inactive) | -0.508 (inactive) | 0.184 | 0.113
CCCN1C(=O)[C@@]2(CCS(=O)(=O)c3ccccc3)N=C(c3ccc(OCCCO)cc3)O[C@H]2c2ccccc21 | -1.3 | 2.41 | -0.64 | -0.454 | -3.68 | 0.241 | 0.535 (inactive) | -1.31 | -0.148 | -1.33 (inactive) | -0.561 | 1.27 (inactive) | -1.03 (inactive) | 2.02 (inactive) | 0.469 (inactive) | 1.56 (inactive) | 0.861 (inactive) | 0.163 (inactive) | -2.15 | -0.072
O=C1C2C=CC(C(O)c3ccccc3)N(n3cnnc3)C2C(=O)N1Cc1ccccc1 (stereo not given) | 0.668 | -0.0533 | 0.765 | 0.2 | -1.68 | 0.323 | 0.129 (inactive) | -0.605 | 0.474 | -1.05 (inactive) | -0.362 | -0.0402 (inactive) | -0.468 (inactive) | -1.03 (inactive) | 1.87 (inactive) | -1.08 (inactive) | -0.456 (inactive) | -1.03 (inactive) | -0.974 | 0.23
